Assay [1] can be described thus: CCTE_Simmons_MITO_basal_resp_rate: CCTE's HepG2 Seahorse XF Respirometric Screening Assay at Basal Respiratory State, Simmons Lab (AID 2284001). To be noted: actives raise or lower the signal. The essentials:
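HepG2 respirometry; 7-pt titration 125 nM–100 uM final; kinetic OCR at 6 min intervals for 72 min; n=3 biological, technical singles; DMSO baseline, gain or loss fit; fenpyroximate (decrease) and 2,4-DNP (increase) controls.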

Assay [2] in a line: CCTE_Simmons_MITO_max_resp_rate: CCTE's HepG2 Seahorse XF Respirometric Screening Assay at Maximal Respiratory State [uncoupled], Simmons Lab (AID 2284002). To be noted: actives raise or lower the signal. The method in brief: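 Uncoupled (FCCP) respiration of HepG2 cells served as the endpoint, with measurements at 6-minute intervals across a 72-minute run and compounds dosed at 7 concentrations up to 100 uM final.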

The nature of assay [3]: CCTE_Simmons_MITO_inhib_resp_rate: CCTE's HepG2 Seahorse XF Respirometric Screening Assay at Inhibited Respiratory State [full ETC block], Simmons Lab (AID 2284006). To be noted: actives raise or lower the signal. The method in brief:
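HepG2 cells on Seahorse XF96; oxygen consumption measured after test compound, then FCCP, then rotenone/antimycin A injections over 72 min. Test chemicals at 7 concentrations, 125 nM–100 uM final. OCR fitted bidirectionally versus DMSO.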

A short description of assay [4]: CCTE_Simmons_MITO_viability: CellTiter-Glo Viability Assessment for CCTE's HepG2 Seahorse XF Respirometric Screening Assay [post-hoc], Simmons Lab (AID 2284007; active means hit-call score of the fitted dose curve at least 0.9, where 1 is the maximum;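 on AC50: cells exposed to chemical for 90 min before the ATP read; actives lower ATP signal relative to DMSO baseline meaning reduced viability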). The method in brief:
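HepG2 cells from the Seahorse XF respirometry run were exposed 90 min to a 7-point series, 125 nM–100 uM final, DMSO vehicle; ATP content then read by luciferase luminescence. Three biological replicates, technical singles; loss of signal fitted versus DMSO.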
Background: Cellular ATP, detected with luciferase, serves as a proxy for viable cell number.

Assay [5] can be described thus: CCTE_Shafer_MEA_acute_spike_number: CCTE's Neural Acute Assay for Total Number of Spikes, Shafer Lab (AID 2284008).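 On AC50: curve fitted for decrease in spike count so AC50 reflects inhibitors.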 The essentials:
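Using an adaptive detector set to 8x rms noise, spikes were counted in 40-min windows before and after compound addition (0.03-40 uM) to rat cortical networks at 37 C; the well-level change from baseline was analysed relative to DMSO.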

Assay [6] in a line: CCTE_Shafer_MEA_acute_firing_rate_mean: CCTE's Neural Acute Assay for Mean Firing Rate, Shafer Lab (AID 2284009).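 Further: analyzed for loss of signal so actives lower firing rate relative to DMSO.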 The essentials:
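Percent change in well-mean firing rate was derived from extracellular spikes detected at 8x rms noise (300-5000 Hz band-pass) before and after a 40-min compound exposure. Cultures were primary rat cortical neurons, tested at 0.03-40 uM.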

A short description of assay [7]: CCTE_Harrill_HTTr_Viability_MCF7: CCTE's 6-hour Cell Viability Assessment for the High-Throughput Transcriptomics (HTTr) Platform, in MCF-7 cells cultured in DMEM + 10% fetal bovine serum, Harrill Lab (AID 2284010). The essentials: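 Membrane integrity was scored by high-content imaging of propidium iodide dye exclusion after a 6 h exposure across an eight-point dilution series. Data were fitted bidirectionally relative to DMSO as negative control and baseline.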

Assay [8] in a line: CCTE_Harrill_HTTr_Apoptosis_MCF7: CCTE's 6-hour Apoptosis Assessment for the High-Throughput Transcriptomics (HTTr) Platform, in MCF-7 cells cultured in DMEM + 10% fetal bovine serum, Harrill Lab (AID 2284011). The essentials:
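Apoptosis in MCF-7 cells grown in DMEM with 10% fetal bovine serum was scored after a six hour exposure by high content imaging of caspase-3/7 activation (CellEvent Caspase 3/7 Green), with DMSO serving as negative control and baseline.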

Assay [9] in a line: CCTE_Shafer_MEA_acute_burst_number: CCTE's Neural Acute Assay for Single-Electrode Bursts, Shafer Lab (AID 2284013). The essentials: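 Spontaneous network activity of primary rat cortical neurons was recorded extracellularly on microelectrode arrays at 37 C, with 40-min periods before and during exposure to 0.03-40 uM compound on DIV 13 or 15.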
Assay [10] is described as follows: CCTE_Shafer_MEA_acute_burst_duration_mean: CCTE's Neural Acute Assay for Mean Burst Duration, Shafer Lab (AID 2284014).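 Further: hits are decreases in mean burst duration relative to DMSO controls.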 The essentials:
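Read-out is the per-well percent change in mean burst duration (first to last spike within a single-electrode burst) between 40-min recordings before and after compound. Cultures were primary rat cortical neurons on MEAs, dosed at 0.03-40 uM on DIV 13 or 15.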

A short description of assay [11]: CCTE_Harrill_HTTr_CellCount_MCF7: CCTE's Cell Proliferation Assessment for the High-Throughput Transcriptomics (HTTr) Platform, Harrill Lab (AID 2284012; active means hit-call score of the fitted dose curve at least 0.9, where 1 is the maximum;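 further: cells exposed to compound for six hours; intended direction is loss of nuclei count meaning fewer cells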). The method in brief:
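MCF-7 cells were exposed for 6 h to an eight-point dilution series; Hoechst-labeled nuclei were counted by high content imaging. Curves were fitted bidirectionally against DMSO as negative control and baseline, with signal loss indicating reduced cell count.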

As usually defined, the AC50 is the concentration at which the activity in the assay is half-maximal.

Results filed as inconclusive are left out. Calls of active or inactive are those of the source. How the source made its calls, unless noted: active means hit-call score of the fitted dose curve at least 0.9, where 1 is the maximum; inactive means score below 0.9.

Turning to `CC(C)(C)c1ccc(CSc2cnn(C(C)(C)C)c(=O)c2Cl)cc1`, the AC50 in assay [1] is 960 nM (active); in [2], 655 nM (active); in assay [3], 359 nM (active); in assay [4], 411 nM (active); in assay [5], 24.9 nM (active); in assay [6] it was 24.9 nM (active). Also, the AC50 was 19 nM (active) in assay [9] and 5100 nM (active) in [10]. For the same molecule, the result in assay [7] and in assay [8] was inactive.

`CCCCOC(=O)c1ccccc1C(=O)OCCCC`: the result in assay [7] and in assay [8] was inactive.

As for `CC(Oc1ccc(Cl)cc1Cl)C(=O)O` (stereo not drawn), the result in assay [5], in [6], in assay [7], in assay [8], in assay [9] and in assay [10] was inactive.

`CCOC(=O)C(Cl)Cc1cc(-n2nc(C)n(C(F)F)c2=O)c(F)cc1Cl` (stereo not drawn): the outcome in [7], in [8] and in assay [11] was inactive.

In the case of `O=C(O)COc1nc(Cl)c(Cl)cc1Cl`, the molecule was called inactive in [1], in assay [2], in assay [3], in [7], in assay [8] and in assay [11].

As to `COC(=O)C=C(C)OP(=O)(OC)OC`, the result in assay [7], in assay [8] and in assay [11] was inactive.

For `CNC(=S)S`, the outcome in [7], in [8] and in assay [11] was inactive.

For the molecule `CON(C)C(=O)Nc1ccc(Cl)c(Cl)c1`, the half-maximal activity concentration (AC50) in assay [1] was 26800 nM (active). The outcome in [2], in assay [3], in [4], in [5], in assay [6] and in assay [7] was inactive. Besides, the outcome in assay [8], in [9] and in [10] was inactive.

Consider `CC(C)C1(C)N=C(c2nc3ccccc3cc2C(=O)O)NC1=O` (stereo not drawn), for which the result in assay [7] and in assay [8] was inactive.

As for `Oc1ccccc1-c1ccccc1`, the outcome in [1], in [2], in assay [3], in assay [7], in [8] and in [11] was inactive.

Take `CCCCC(CC)COC(=O)c1ccccc1C(=O)OCC(CC)CCCC` (stereo not drawn): the result in [7], in [8] and in assay [11] was inactive.

For the molecule `Fc1ccc(Oc2ccnc3cc(Cl)cc(Cl)c23)cc1`, the molecule was classed as inactive in assay [5], in assay [6], in assay [7], in assay [8], in assay [9] and in [10].

`COc1cnc(OC)n2nc(NS(=O)(=O)c3c(OCC(F)F)cccc3C(F)(F)F)nc12`: the outcome in assay [7], in [8] and in [11] was inactive.

With `CNC(=O)ON=CC(C)(C)SC`, the outcome in [5], in assay [6], in [7], in assay [8], in [9] and in assay [10] was inactive.

On to `C#CCOS(=O)OC1CCCCC1Oc1ccc(C(C)(C)C)cc1` (stereo not drawn), for which the AC50 in assay [1] was 15500 nM (active); in [2], 11300 nM (active); in assay [5], 9460 nM (active); in assay [6], 9480 nM (active). Also, the call in assay [3], in [7], in [8], in assay [11], in assay [9] and in [10] was inactive.

Turning to `COc1nc(NC(C)C)nc(NC(C)C)n1`, in assay [1], the AC50 is 32600 nM (active). The result in assay [2], in [3], in [4], in [7] and in assay [8] was inactive.

Consider `COP(N)(=O)SC` (stereo not drawn), for which the result in assay [5], in assay [6], in assay [7], in assay [8], in assay [9] and in [10] was inactive.

As to `Cc1c(F)c(F)c(COC(=O)C2C(/C=C(\Cl)C(F)(F)F)C2(C)C)c(F)c1F` (stereo not drawn), the AC50 is 567 nM (active) in assay [5], 581 nM (active) in assay [6] and 226 nM (active) in assay [9]. For the same molecule, the outcome in assay [7], in assay [8], in assay [11] and in [10] was inactive.

Values taken from PubChem BioAssay (EPA / NIEHS).
